Several values for one entry are separate records, joined by “and”; a condition that tells them apart may be missing. Equal entries are not always repeated. Out of some 16,000 compounds screened, about 2,600 (16%) were called active. Another 20% or so got no clear call; they are omitted. Calls follow the shape of the dose curve; as a rule, active = well fitted curve in the direction sought with a large enough effect; inconclusive = small, poorly fitted or top-dose-only effect, or effect the other way; inactive = no such curve, though single readings can be large or run the other way. These entries were drawn from the full list. Some compounds were tested as several samples or in several runs, with calls that do not always agree.
target: Cytochrome P450 2D6 (Homo sapiens) (UniProt P10635); experiment: Cytochrome panel assay with activity outcomes; details: recombinant CYP, pro-luciferin dealkylation, luminescence, p450-cyp2d6; series mostly up to 57.1 µM; activity, negative = inhibition: at the top concentration
% is scaled to controls: 0 for no effect and ±100 for the full control effect.

Sequence of Cytochrome P450 2D6 (Homo sapiens) (P10635 whole entry, looked up): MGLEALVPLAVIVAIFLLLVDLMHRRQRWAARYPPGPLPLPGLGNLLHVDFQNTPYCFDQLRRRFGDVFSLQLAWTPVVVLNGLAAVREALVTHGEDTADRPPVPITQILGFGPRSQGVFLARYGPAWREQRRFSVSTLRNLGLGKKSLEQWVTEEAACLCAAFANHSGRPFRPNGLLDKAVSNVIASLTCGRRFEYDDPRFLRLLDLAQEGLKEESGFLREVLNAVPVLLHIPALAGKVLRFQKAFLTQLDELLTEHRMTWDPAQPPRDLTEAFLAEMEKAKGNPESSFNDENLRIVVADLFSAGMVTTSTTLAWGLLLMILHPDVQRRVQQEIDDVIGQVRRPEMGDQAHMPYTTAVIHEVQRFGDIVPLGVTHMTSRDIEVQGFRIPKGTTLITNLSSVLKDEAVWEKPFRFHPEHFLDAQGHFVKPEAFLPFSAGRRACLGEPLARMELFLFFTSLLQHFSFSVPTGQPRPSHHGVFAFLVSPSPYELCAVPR

Structure (SMILES) | activity, negative = inhibition | AC50
COc1ncc2nc(CCc3ccccc3)c(=O)n(CCc3ccccc3)c2n1 | -5.83% (inactive) | –
N[C@H](C(=O)O)[C@H](O)C(=O)O | 7.74% (inactive) | –
Cc1cccc(/C=N\Nc2cn[nH]c(=O)c2Cl)c1 | -13% (inactive) | –
CCC(=O)NNc1cc(=O)c2c(=O)n(C)c(=O)n(C)c2[nH]1 | -4.88% (inactive) | –
COc1ccc(Cc2nc3ccc(S(=O)(=O)N4CCOCC4)cc3[nH]2)cc1OC | -0.602% (inactive) | –
COc1ccccc1CN1CC[C@@]2(CCCN(C(=O)c3cccn3C)C2)C1 | – | 0.316 µM (active)
C[C@@H]1C[C@H](OC(=O)c2ccccc2O)CC(C)(C)C1 | -4.22% [at 25.6 µM] (inactive) | –
O=C1C2=CC[C@@H]3C(=O)N(c4ccc(F)cc4F)C(=O)[C@H]3[C@H]2[C@H](O)[C@H]2O[C@H]12 | 6.42% [at 11.4 µM] (inactive) | –
Clc1ccccc1-c1cc(NCCN2CCOCC2)ncn1 | -17% (inactive) | –
Cc1cc(NC(=O)c2ccco2)ccc1-n1cnnn1 | -7.42% (inactive) | –
CC(=O)N1CCC2(CC1)CN(Cc1ccccc1)C2 | -16.9% (inactive) | –
COc1ccccc1NC(=O)Cn1cncc1-c1ccc([N+](=O)[O-])cc1 | -5.83% (inactive) | –
CC1(C)CC(=O)c2cnc(N)nc2C1 | 32.6% (inactive) | –
COc1ccc(CN2CN=C(Nc3nc4ccccc4s3)NC2)cc1 | – | 7.94 µM (active)
Nc1nc2c(ncn2[C@@H]2C=C[C@@H](CO)C2)c(=O)[nH]1 | 4.55% [at 11.4 µM] (inactive) | –
CCN(CC)C(=O)COc1ccc(S(=O)(=O)N2CCOCC2)cc1 | 22.3% (inactive) | –
O=c1[nH]c2cc(Br)cnc2nc1/C=C(\O)c1ccc(F)cc1 | -12.9% (inactive) | –
O=C(NC1CCCc2ccccc21)c1ccc(=O)[nH]c1 (stereo unspecified) | – | 28.2 µM (active)
CCCN(CCC)S(=O)(=O)c1ccc(C(=O)O)cc1 | 1.42% [at 25.6 µM] (inactive) | –
N#CCCn1c(=O)c(CCc2ccccc2)nc2cnc(OCc3ccccc3)nc21 | -3.72% (inactive) | –
N#Cc1cccc(-c2nccc(NCc3cccs3)n2)c1 | – | 20 µM (active)
C/C(=N\NC(N)=O)c1ccc(Cl)cc1 | -3.5% (inactive) | –
C[n+]1cn(CC(O)COCc2ccccc2)c2ccccc21 (stereo unspecified) | – | 1.12 µM (active)

Structure (SMILES) | activity, negative = inhibition | AC50
CCOC(=O)C1=C(N)n2c(s/c(=C\c3ccco3)c2=O)=C(C(=O)OCC)C1c1ccco1 (stereo unspecified) | 21.8% (inactive) | –
CN(C)c1nc(-c2cccnc2)nc2ccccc12 | – | 15.8 µM (active)
CCCC[C@@H]1C[C@H]1C(NC(=O)c1cccs1)c1ccc(Cl)cc1 (stereo partly specified) | 3.97% (inactive) | –
CNc1nc(-c2cccc(C#N)c2)nc2ccccc12 | 8.46% (inactive) | –
CCC(C(=O)Nc1cccc(C(F)(F)F)c1)c1ccccc1 (stereo unspecified) | -21.5% (inactive) | –
CC(=O)OC[C@@H]1O[C@H](C/C=N\O[C@@H](C)c2cn([C@H](CO)Cc3ccccc3)nn2)C=C[C@@H]1OC(C)=O | 6.63% [at 11.4 µM] (inactive) and -11.6% [at 11.4 µM] (inactive) | –
Fc1cccc(CSc2ncnc3c2ncn3[C@H]2CCCS2)c1 | 8.45% [at 11.4 µM] (inactive) | –
O=C(c1ccccc1)c1c[nH]c(C(=O)NCCCN2CCOCC2)c1 | -45.7% (inactive) | –
CN(C)Cc1ccccc1-c1cncnc1NCc1cccnc1 | – | 6.31 µM (active)
COC(=O)CNC(=O)/C=C/c1ccc(OC)cc1 | -6.5% (inactive) | –
NC(=S)SCCC(=O)O | 4.51% [at 11.4 µM] (inactive) | –
COc1ccc2[nH]cc(CCNc3ncnc4ccc(-c5ccccc5OC)cc34)c2c1 | – | 3.98 µM (active)
O=C(NCCOC(=O)c1ccc(C(=O)OCCNC(=O)c2cccnc2)s1)c1cccnc1 | -19.5% (inactive) | –
CC(C)(C(=O)c1cccnc1)c1cccnc1 | -0.587% [at 25.6 µM] (inactive) | –
CC[C@@H](CS(=O)(=O)O)[N+](=O)[O-] | 2.2% [at 11.4 µM] (inactive) | –
Cc1c(/C=N/NC(=O)c2ccc3c(c2)OCO3)cnn1C | -7.96% (inactive) | –
COc1ccc(C(=O)NCc2ccc(-c3nc4ccccc4s3)cc2)cc1 | -11.6% (inactive) | –
O=C1C2[C@@H](c3ccccc3)N[C@@H](c3ccccc3)C1[C@H](c1ccccc1)N[C@H]2c1ccccc1 | -8.91% [at 11.4 µM] (inactive) | –
CC(=O)NC1=NC(=O)C(C)S1 (stereo unspecified) | 3.28% (inactive) | –
Cc1ccccc1C(=O)NNC(=O)c1ccoc1C | -3.55% (inactive) | –
CCOC(=O)N1CCN(C(=O)c2ccc3nc(SCc4ccc(F)cc4)n(C)c3c2)CC1 | -13.8% (inactive) | –
CC(=O)NC1=NN(c2ccccc2)C(=O)C1 | 22.6% (inactive) | –
CCc1nnc(NC(=O)c2c(C)nn(-c3ccccc3)c2Cl)s1 | -17.9% (inactive) | –

Structure (SMILES) | activity, negative = inhibition | AC50
COc1ccc2c(c1)-c1ccccc1S(=O)(=O)N2C | -19.1% (inactive) | –
Cc1sc(=NC(=O)c2ccco2)n(C)c1-c1ccccc1 | -2.23% (inactive) | –
Cc1ccc(/C=N\Nc2nc3ccc(Cl)cc3[nH]2)o1 | – | 3.55 µM (active)
CCc1cc2c(=O)c(-c3cnn(-c4ccccc4)c3)coc2c(CN2CCOCC2)c1O | -19.9% (inactive) | –
COc1ccc(CCNC(=O)COc2ccc(S(=O)(=O)NC3CCCCC3)cc2Cl)cc1 | – | 15.8 µM (active)
Nc1cccc2cc(S(=O)(=O)Nc3ccc(C(=O)O)cc3)ccc12 | 4.25% [at 11.4 µM] (inactive) | –
Cc1cccc(C(=O)NC2CCN(C(=S)NCc3ccco3)CC2)c1 | -18.9% (inactive) | –
CC[C@@H]1OC(=O)[C@H](C)[C@H](O[C@@H]2C[C@](C)(OC)[C@H](O)[C@H](C)O2)[C@H](C)[C@H](O[C@@H]2O[C@@H](C)C[C@@H](N(C)C)[C@@H]2O)[C@](C)(O)C[C@H](C)C(=NOCOCCOC)[C@H](C)[C@H](O)[C@]1(C)O | -0.0352% [at 25.6 µM] (inactive) | –
CC(=O)O[C@]1(C)N=NC2(CCCCC2)O1 | -4.7% [at 11.4 µM] (inactive) | –
COc1cccc(-c2csc(N3CCN(CC(=O)NNC(=O)c4ccc(Cl)cc4)CC3)n2)c1 | -17.2% (inactive) | –
CC(C)(C)C(=O)[C@H]1[C@H](c2ccccc2)[C@@]2(N=C(c3ccccc3)OC2=O)C2c3ccccc3C=NN21 (stereo partly specified) | -12.9% (inactive) | –
Cc1cc(C)n(Cc2ccc(NC(=O)c3ccc(COc4ccccc4Br)cc3)cc2)n1 | -11.6% (inactive) | –
O=C(Nc1ccc([N+](=O)[O-])cc1Cl)c1cc(Cl)ccc1O | – | 31.6 µM (active) and inactive
O=S(=O)(c1ccc(F)cc1)N1CCCC(CO)C1 (stereo unspecified) | 2.41% (inactive) | –
O=C(c1cc(C(F)(F)F)cc(C(F)(F)F)c1)N1CCC2(CC1)CN(c1ccccc1)C2 | 8.07% (inactive) | –
CCOc1ccc2nc3cc(N=Nc4ccc(N)nc4N)ccc3c(N)c2c1 | -4.78% [at 11.4 µM] (inactive) | –
CC1(C)C(=O)C(c2ccccc2)=C2CN3C(=O)N(CCc4ccccc4)C(=O)C3(Cc3ccc(F)cc3)C=C21 (stereo unspecified) | 3.53% (inactive) | –
Cc1ccc(CN2CC34C=CC(O3)C(C(=O)NCc3ccc5c(c3)OCO5)C4C2=O)cc1 (stereo unspecified) | – | 14.1 µM (active)
C=CCc1ccccc1OC[C@H](O)CNC(C)C | – | 6.31 µM (active)
CCOC(=O)C1=C(C)N=C2c3ccccc3C(=O)C2C1c1ccc(Cl)cc1 (stereo unspecified) | – | 15.8 µM (active)
Nc1ccc(Nc2ccccc2)cc1 | -17.3% (inactive) | –
COc1ccc(S(=O)(=O)N2CCC(N3CCCCC3)CC2)cc1 | – | 0.316 µM (active)
COc1c(N2CCN(C(=S)Nc3ccc(F)cc3)C(C)C2)c(F)cc2c(=O)c(C(=O)O)cn(C3CC3)c12 (stereo unspecified) | -2.42% (inactive) | –

Structure (SMILES) | activity, negative = inhibition | AC50
CCCCN(CCCC)CCCOC(=O)c1ccc(N)cc1 | – | 0.00631 µM (active)
COc1ccc(C=Nc2c(O)ccc3ccccc23)cc1OC | -7.34% [at 11.4 µM] (inactive) | –
CCN1C(=O)CC(N2CCN(CC(=O)NC(C)C)CC2)C1=O (stereo unspecified) | 22.1% (inactive) | –
Nc1nc2n[nH]nc2c(=O)[nH]1 | -3.06% [at 25.6 µM] (inactive) | –
COC(=O)N1CCC2(CC1)CCN(c1ccncc1)CC2 | 3.16% (inactive) | –
Cc1cc(C)n(-c2nc3ccccc3c(=O)n2OCc2ccc(Cl)cc2)n1 | -58.9% (inactive) | –
CCNc1ncc2nc(CCc3ccccc3)c(=O)n(Cc3cccc(OC)c3)c2n1 | -14.3% (inactive) | –
O=C(O)c1ccc(SSc2ccc(C(=O)O)cn2)nc1 | -10.6% [at 11.4 µM] (inactive) | –
Cc1nc2ccccc2nc(C)c1=NO | -17.1% (inactive) | –
CN(Cc1ccco1)c1ccnc(-c2ccoc2)n1 | -15.5% (inactive) | –
COc1ccc(CN2CCN(C(=O)CC(C)C)CC2)c(OC)c1OC | -20.4% (inactive) | –
CC(=O)NCCNc1ncnc2ccc(-c3c(C)noc3C)cc12 | -9.88% (inactive) | –
CCNc1ncc2nc(CCc3ccccc3)c(=O)n(-c3ccccc3)c2n1 | – | 0.1 µM (active)
N#C/C(=C\c1ccc(O)c(O)c1)C(=O)NCc1ccccc1 | -5.88% (inactive) | –
O=C(O)[C@@H](O)[C@@H](O)[C@H](O)[C@H](O)CO | 0.284% [at 11.4 µM] (inactive) | –
COc1ccc2sc3ccccc3c(=O)c2c1OC | -15.6% (inactive) | –
O=c1n(CCCN2CCN(c3cccc(Cl)c3)CC2)nc2ccccn12 | -11% (inactive) | –
CS(=O)(=O)N1CCCC(C(=O)N2CCc3ccccc3C2)C1 (stereo unspecified) | -9.11% (inactive) | –
Nc1c(S(=O)(=O)O)cc(Nc2cccc(S(N)(=O)=O)c2)c2c1C(=O)c1ccccc1C2=O | -9.77% [at 11.4 µM] (inactive) | –
O=C(O)c1c[nH]c2c(ccc3[nH]cc(C(=O)O)c(=O)c32)c1=O | -3.58% [at 11.4 µM] (inactive) | –
CCOc1ccc(NC(=O)CSc2nc(C)c3c(c2C#N)CCCC3)cc1 | -8% (inactive) | –
CCC(NC(=O)Nc1cc(OC)c(OC)c(OC)c1)(C(F)(F)F)C(F)(F)F | -29.8% (inactive) | –

Reference: PubChem BioAssay AID1851 (National Center for Advancing Translational Sciences (NCATS), 2009)
